Bioassay records deposited in PubChem by several laboratories.
CF NFkB inh: inhibitors of PAF-induced NF-kB signaling, primary screen, cell-based, GFP fluorescence, uHTS | KKLEB NF-kB-GFP reporter, GFP fluorescence overnight | inhibition, % at 5 µM | 0.86% of 360,000 active | AID 588850, 2011;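 active means at least 50% inhibition at 5 µM, scaled per plate between neutral and stimulator controls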;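 further: PAF is a Pseudomonas aeruginosa culture filtrate used as stimulus; plate controls were PAF-stimulated DMSO wells for no effect and unstimulated DMSO wells for full effect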
KKLEB tox: cytotoxicity in KKLEB CF airway cells, primary screen, cytotoxicity control for CF NF-kB inhibitor project, cell-based, uHTS, fluorescence assay plates. activity change (cytotoxicity), % at 5 µM. KKLEB CF airway cells viability, ATPlite luminescence, overnight; stronger effect = lower value; cells stimulated with P. aeruginosa culture filtrate. 0.36% of 360,000 active;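 active means corrected activity change at or below -50% at 5 µM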
Shn3 3UTR inh: reduction of Shn3 3'UTR firefly luciferase signal, primary screen, Schnurri-3 inhibitor project, cell-based, Clone20 osteoblasts, set 2. Clone20 osteoblast Shn3 3'UTR firefly luciferase, 24 h. 0.52% of 360,000 active. inhibition, % at 12.5 µM;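 active means mean inhibition of at least 75% with every replicate also reaching 75%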;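 further: 0% = median of neutral control wells and 100% = pilot-screen positive control compound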
MITF TRPM1 inh: inhibitors of MITF-dependent TRPM1 promoter reporter, primary screen, cell-based, SK-MEL-5, single point, luciferase; SK-MEL-5 TRPM1 promoter luciferase, 24 h; inhibition, % at 12.5 µM; 0.83% of 330,000 active;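 active means mean inhibition across replicates of 60% or more, whatever share of single replicates reaches that level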
HIF-2a block: HIF-2a reporter inhibitors, primary screen, luminescence, 786-0 RCC cells; 786-0 RCC cells HIF-2a reporter, luciferase luminescence, overnight; inhibition, % at 18.8 µM; 0.72% of 360,000 active;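 active means inhibition of the luminescence signal of 40% or more relative to plate controls, in a single-dose primary screen at 18.75 µM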
Peg3 promoter: Peg3 promoter-driven luciferase inhibitors, primary screen, cell-based, HeLa, luciferase luminescence | HeLa PEG-Prom luciferase reporter, overnight | inhibition, % at 20 µM | 1.7% of 360,000 active | AID 588405, 2011;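 active means inhibition of at least 50% at 20 µM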
Mdm2-MdmX confirm: retested Mdm2-MdmX interaction blockers, confirmation, cell-based, luminescence, single concentration, set 2; shares compounds with HIF-2a block; SaOS-2 split-luciferase Mdm2/MdmX complementation; inhibition, % at 8 µM; 99% of 740 active;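 active means mean inhibition of the luminescence signal across two replicates at or above 26 percent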
Target sequence (O15151 whole entry, looked up): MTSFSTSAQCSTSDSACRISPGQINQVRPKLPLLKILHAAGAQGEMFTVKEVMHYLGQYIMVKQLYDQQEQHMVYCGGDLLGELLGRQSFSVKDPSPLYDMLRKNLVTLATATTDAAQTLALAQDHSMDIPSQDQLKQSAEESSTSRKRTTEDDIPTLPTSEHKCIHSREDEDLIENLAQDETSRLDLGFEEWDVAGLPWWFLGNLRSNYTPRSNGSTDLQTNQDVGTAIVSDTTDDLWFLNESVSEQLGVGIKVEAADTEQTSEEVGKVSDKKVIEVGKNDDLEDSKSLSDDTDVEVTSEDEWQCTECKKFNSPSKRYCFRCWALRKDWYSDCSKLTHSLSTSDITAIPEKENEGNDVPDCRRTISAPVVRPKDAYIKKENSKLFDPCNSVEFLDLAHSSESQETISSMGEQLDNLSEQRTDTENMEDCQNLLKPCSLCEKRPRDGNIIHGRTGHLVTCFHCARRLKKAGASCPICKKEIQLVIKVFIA
Target sequence (Q00987 whole entry, looked up): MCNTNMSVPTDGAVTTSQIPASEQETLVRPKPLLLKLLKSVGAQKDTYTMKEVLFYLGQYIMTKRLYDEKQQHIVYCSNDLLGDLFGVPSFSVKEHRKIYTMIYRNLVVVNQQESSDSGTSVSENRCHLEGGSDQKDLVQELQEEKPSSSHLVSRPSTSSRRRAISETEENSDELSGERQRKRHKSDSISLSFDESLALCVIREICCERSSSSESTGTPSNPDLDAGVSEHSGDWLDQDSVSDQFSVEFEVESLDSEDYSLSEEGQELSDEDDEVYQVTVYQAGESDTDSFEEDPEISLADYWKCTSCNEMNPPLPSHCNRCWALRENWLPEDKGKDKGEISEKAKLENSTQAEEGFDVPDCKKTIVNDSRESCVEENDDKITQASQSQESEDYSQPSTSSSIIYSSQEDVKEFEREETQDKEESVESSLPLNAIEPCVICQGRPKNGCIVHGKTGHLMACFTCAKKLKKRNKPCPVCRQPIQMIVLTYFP
HIF-2a inh conf: HIF-2a reporter inhibitor retest, confirmation, luminescence, 786-0 RCC cells. 56% of 1,800 active. HIF-2a luciferase reporter luminescence, overnight. AID 651580, 2012. inhibition, % at 18.8 µM. shares compounds with HIF-2a block;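 active means mean inhibition across four replicates of at least 40 percent at the single tested concentration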
HIF-1a cs: HIF-1a luciferase reporter signal reduction – MiaPaCa-2 cells, single concentration, counter-screen for HIF-2a inhibitor project, confirmation. shares compounds with HIF-2a block. MiaPaCa-2 HIF-1a luciferase reporter, desferoxamine, overnight. inhibition, % at 18.8 µM. 72% of 1,800 active. AID 651589, 2012;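 active means mean inhibition of the reporter signal across four replicates at the single tested dose of 50% or more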
An asterisk follows results filed as active; ? = inconclusive; . = no result shown. In the library only some 2.8% were active in any assay of this set; here they are far more common.

SMILES | CF NFkB inh | KKLEB tox | Shn3 3UTR inh | MITF TRPM1 inh | HIF-2a block | Peg3 promoter | HIF-2a inh conf | HIF-1a cs | others
CC(C)(C)C(=O)NC(=S)NNC(=O)c1sc2ccccc2c1Cl | 71* | -66* | 91* | 80* | 78* | 78* | 35 | 100*
Cc1sc2ncnc(N3CCN(S(=O)(=O)c4ccc(C(C)(C)C)cc4)CC3)c2c1C | -1 | -2 | 73 | 33 | 7 | 12 | . | .
CN(C)CCNc1ncnc2c1ncn2[C@H]1CN(Cc2ccccc2)C[C@@H](CO)O1 | 10 | -5 | -4 | . | 1 | -7 | . | .
COc1ccc(-c2cc(C3CC3)nc(SCC(=O)c3cccs3)c2C#N)cc1 | -7 | -21 | 29 | -3 | 20 | 23 | . | .
CCC(=O)Nc1cccc(C(=O)c2ccc(C)c(C)c2)c1 | -3 | -7 | 13 | -11 | 45* | -20 | 65* | 15
Cc1c([N+](=O)[O-])cnc(Sc2ccccc2)c1[N+](=O)[O-] | 52* | -29 | -10 | 11 | 50* | 44 | 48* | 84*
COc1cccc(-c2coc3cc4oc(=O)c(CCC(=O)O)c(C)c4cc23)c1 | -40 | 1 | -3 | -1 | 40* | 21 | 57* | 51*
CCCCOc1ccc2ccccc2c1C=O | 0 | -3 | -31 | -59 | -155 | -154 | . | .
O=C(O)CCCCCCCCCCC1CCC(O)C1O (stereo not drawn) | 12 | -6 | 24 | 26 | 54* | 12 | 75* | 52*
COc1cc(C=C(c2nc3ccccc3s2)c2nc3ccccc3s2)cc(OC)c1O | -24 | 8 | -15 | 8 | -56 | -71 | . | .
COCCn1c(C)cc(C(=O)COc2cccnc2[N+](=O)[O-])c1C | -3 | 9 | 11 | 13 | 51* | 65* | 65* | 71*
CCN(CC(=O)Nc1ccc(NC(C)=O)cc1)C(=O)c1ccc(Sc2nncn2C)c([N+](=O)[O-])c1 | 1 | -4 | 62 | . | 9 | 0 | . | .
CCN(Cc1ccccc1)c1ccc(/C=N/N=C(N)N)cc1 | 35 | -18 | 83 | 64* | 93* | 108* | 3 | 108* | Mdm2-MdmX confirm=103*
O=C(NCCCCCCNC(=O)OCc1ccccc1)OCc1ccccc1 | -11 | -11 | -8 | -11 | 1 | 2 | . | .
Cc1ccccc1-c1cnc2c(c1)C(=O)N([C@@H](C)CO)C[C@@H](C)[C@H](CN(C)Cc1ccccc1F)O2 | -14 | -4 | 1 | . | -2 | -12 | . | .
COC(=O)COc1ccc(S(=O)(=O)N2CCOCC2)cc1C | -5 | 8 | -46 | 11 | 18 | 9 | . | .
CCC(=O)N1CCN(c2ccc(NC(=O)c3ccc([N+](=O)[O-])o3)cc2)CC1 | 56* | -21 | ? | 80* | 61* | 106* | 31 | 74*
CCc1ccc(NC(=S)NC2CCN(Cc3ccccc3)CC2)cc1 | -5 | 4 | -2 | -4 | -12 | 12 | . | .
Cc1ccc(-c2nc(Nc3cccc(O)c3)c3ccccc3n2)cc1 | -15 | -14 | 8 | -10 | -35 | 10 | . | .
S=C(c1ccc(-c2ccccc2)cc1)N1CCOCC1 | 2 | -11 | 26 | -11 | 86* | 23 | 89* | 54*
COc1cc(/C=C(/C(=O)c2cccs2)c2nc3ccccc3[nH]2)cc(OC)c1O | 35 | -7 | -15 | 53 | 79* | 100* | 57* | 102* | Mdm2-MdmX confirm=103*
Cc1[nH]c2ccccc2c1CN1CCN(c2ccccn2)CC1 | -7 | 4 | . | 2 | -1 | -11 | . | .
CCOC(=O)Cn1cc(/C=C/[N+](=O)[O-])c2ccccc21 | -5 | -2 | -22 | 9 | 77* | 40 | 60* | 22
COc1ccc(/C=C\C(=O)c2c(O)ccc3c(C)cc(=O)oc23)cc1OC | 17 | 1 | -14 | -2 | 55* | 42 | 27 | 85*
Cc1ccc(C(=O)c2cccc(N)c2)cc1C | -8 | -14 | 2 | 66* | 84* | -19 | 93* | 56*
SMILES | CF NFkB inh | KKLEB tox | Shn3 3UTR inh | MITF TRPM1 inh | HIF-2a block | Peg3 promoter | HIF-2a inh conf | HIF-1a cs | others
C=CCS(=O)(=O)c1nc2ccccc2s1 | 52* | -18 | 9 | 1 | 88* | 104* | -7 | 44
COc1ccc(-c2noc(CCCC(=O)O)n2)cc1 | -1 | 4 | 51 | 66* | 84* | 9 | 94* | 80*
COc1cc2ccc3c(CCN(C)C)cc(OC)c(OC)c3c2cc1OC | -1 | 1 | 3 | -6 | 20 | 31 | . | .
O=C(NNc1nc2ccccc2s1)Nc1ccc(Cl)c(Cl)c1 | 8 | -19 | -8 | 12 | 40* | -10 | -28 | 48
CC(=O)/C=C\c1cn(-c2ncc(C(F)(F)F)cc2Cl)c2ccccc12 | 0 | -5 | 2 | 19 | 61* | 44 | 11 | 30
COc1ccc(/C=C/C(O)=C2/C(=O)N(C)C3(C)CC2c2ccccc2O3)cc1 (stereo not drawn) | 7 | -6 | -30 | 20 | 54* | 29 | -5 | 54*
C[C@]12CCC(=O)C=C1[C@H](O)C[C@@H]1[C@@H]2[C@@H](O)C[C@@]2(C)[C@H]1CC[C@]2(O)C(=O)CO | 31 | 7 | -2 | -2 | 24 | -12 | . | .
O=C(CCl)N(c1ccc(Cl)cc1)c1c[nH]c2ccccc12 | 84* | -89* | 98* | 84* | 95* | 103* | 96* | 107* | Mdm2-MdmX confirm=103*
COc1ccc(C=C2C=C(C(C)(C)C)C(=O)C(C(C)(C)C)=C2)cc1OC | 43 | -12 | 93* | -2 | 82* | 105* | 65* | 103*
CN(C)CCn1c2ccccc2c2nc3ccc([N+](=O)[O-])cc3cc21 | -81 | 1 | 1 | . | -70 | -11 | . | . | Mdm2-MdmX confirm=102*
Cc1c(CCC(=O)O)c(=O)oc2cc(OCc3cccc(F)c3)ccc12 | 1 | 6 | -6 | -2 | -52 | -22 | . | .
COc1ccccc1N(CC(=O)Nc1ccccc1C)S(C)(=O)=O | -14 | 2 | 1 | 3 | 1 | 15 | . | .
